Experimental data from PubChem BioAssay (Tox21).
Inconclusive results are not listed. Calls of active or inactive are those of the source. Unless noted, calls come from the whole dose curve; as a rule, active = well fitted curve in the direction sought with a large enough effect in the repeat runs; inconclusive = weak or mixed curves; inactive = no such curve, though single readings can be large; an effect the other way counts as inactive or inconclusive.

How the values were obtained:
[1] = biological target: Thyrotropin receptor (Homo sapiens) (UniProt P16473); experiment: qHTS assay to identify small molecule agonists of the thyroid stimulating hormone receptor (TSHR) signaling pathway (AID 1224843; calls by dose curve; note: nearly all actives have a fitted effect of over 45% in size)
Thyrotropin receptor (Homo sapiens), sequence (P16473 whole entry, looked up): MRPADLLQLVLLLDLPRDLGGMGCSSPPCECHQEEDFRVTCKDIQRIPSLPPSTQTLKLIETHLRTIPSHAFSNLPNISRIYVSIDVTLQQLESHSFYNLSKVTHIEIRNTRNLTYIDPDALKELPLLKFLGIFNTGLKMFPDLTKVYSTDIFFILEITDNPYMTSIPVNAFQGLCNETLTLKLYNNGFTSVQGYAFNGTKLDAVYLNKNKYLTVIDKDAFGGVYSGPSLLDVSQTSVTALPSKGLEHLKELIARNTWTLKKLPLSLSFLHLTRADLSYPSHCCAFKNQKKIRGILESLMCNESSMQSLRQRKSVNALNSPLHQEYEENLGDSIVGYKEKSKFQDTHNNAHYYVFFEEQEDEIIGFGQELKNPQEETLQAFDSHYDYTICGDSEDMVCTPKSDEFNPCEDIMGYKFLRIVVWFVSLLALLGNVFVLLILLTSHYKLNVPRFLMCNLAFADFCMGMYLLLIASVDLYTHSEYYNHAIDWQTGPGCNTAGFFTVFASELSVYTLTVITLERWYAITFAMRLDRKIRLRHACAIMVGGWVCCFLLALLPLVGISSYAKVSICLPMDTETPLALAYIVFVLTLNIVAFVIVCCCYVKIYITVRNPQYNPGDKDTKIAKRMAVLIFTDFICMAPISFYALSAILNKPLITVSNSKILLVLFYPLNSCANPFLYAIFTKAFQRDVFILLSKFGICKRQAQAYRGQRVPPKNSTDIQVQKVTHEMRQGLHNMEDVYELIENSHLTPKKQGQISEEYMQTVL
How it was run: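 Compounds are titrated over 15 concentrations, in triplicate, onto TSHR-HEK293 cells seeded at 800/well. Plates sit 30 min at room temperature before cAMP-d2 and anti-cAMP cryptate are added; signal is read after a further hour.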

[2] = qHTS assay to identify small molecule agonists of the hypoxia (HIF-1) signaling pathway - cell viability counter screen (AID 1224844; calls by dose curve; note: nearly all actives have a fitted effect of over 50% in size)
How it was run: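 Cytotoxicity was measured in parallel with the HRE-driven beta-lactamase readout: after 17 hrs of compound exposure at 37C, HRE-bla ME-180 cells received CellTiter-Glo and luminescence was recorded 30 min later.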

[3] = qHTS assay to identify small molecule agonists of H2AX (AID 1224845; active = well fitted activation curve with a large enough effect in the signal ratio in the repeat runs, not every such curve was filed as active; the % refers to the signal ratio)
How it was run: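 Wild-type CHO-K1 cells plated overnight, then exposed 3 hr at 37C to compounds at 15 concentrations (0.76% DMSO). Lysed, then HTRF anti-pH2AX(S139)-cryptate/anti-H2AX-d2 detection after 24 hr at room temperature; emissions 665 and 620 nm.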

[4] = qHTS assay to identify small molecule agonists of the hypoxia (HIF-1) signaling pathway (AID 1224846; active = well fitted activation curve with a large enough effect in the signal ratio in the repeat runs, not every such curve was filed as active; the % refers to the signal ratio)
How it was run: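 Compounds from the Tox21 10K library, dissolved in DMSO, are tested for induction of a hypoxia response element–controlled beta-lactamase reporter in ME-180 cells. Exposure lasts 17 hrs at 37C after a 5 hr settling period, followed by CCF4-AM FRET substrate.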

[5] = qHTS RealTime-Glo MT Cell Viability Assay in HepG2 cells - 24 hour (AID 1224867); note: nearly all actives have a fitted effect of over 50% in size
How it was run: (§1)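 Cells + NanoLuc/prosubstrate dispensed (600 cells/well) → 5 h at 37 C/5% CO2 → compounds in DMSO transferred → 40 h incubation at 37 C, luminescence read at 0, 8, 16, 24, 32, 40 h.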

[6] = qHTS RealTime-Glo MT Cell Viability Assay in HEK293 cells - 32 hour (AID 1224868); note: top concentration of the series differs between compounds; nearly all actives have a fitted effect of over 50% in size
How it was run: (§2)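 Tox21 10K qHTS, HEK293, 600 cells/well, RealTime-Glo reagent co-dispensed with cells; 5 h preincubation, compound by pintool, 37 C, luminescence at 0–40 h.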

[7] = A CellTox Green Cytotoxicity Assay to monitor cytotoxicity in HEK293 cells - 0 hour (AID 1224869); note: nearly all actives have a fitted effect of over 50% in size
How it was run: (§3)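 Cells (HEK293, 600/well) and dye reagent are dispensed together. After 5 h at 37 C, 23 nL compound is pinned in. Plates stay at 37 C for 40 h with fluorescence read at 0h, 8h, 16h, 24h, 32h and 40h.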

[8] = qHTS RealTime-Glo MT Cell Viability Assay in HepG2 cells - 40 hour (AID 1224870); note: nearly all actives have a fitted effect of over 50% in size
How it was run: (§4)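 HepG2 cells mixed with RealTime-Glo MT reagents (NanoLuc plus cell-permeant prosubstrate) were seeded at 600 cells/well, incubated 5 h at 37 C/5% CO2, then pinned with compounds in DMSO; nonlytic luminescence tracked viability during 40 h treatment.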

[9] = A CellTox Green Cytotoxicity Assay to monitor cytotoxicity in HEK293 cells - 40 hour (AID 1224871); note: nearly all actives have a fitted effect of over 45% in size
How it was run: as §3

[10] = qHTS RealTime-Glo MT Cell Viability Assay in HEK293 cells - 16 hour (AID 1224872)
How it was run: as §2

[11] = qHTS RealTime-Glo MT Cell Viability Assay in HepG2 cells - 8 hour (AID 1224873); note: nearly all actives have a fitted effect of over 55% in size
How it was run: as §4

[12] = qHTS RealTime-Glo MT Cell Viability Assay in HEK293 cells - 40 hour (AID 1224874); conditions: RealTime-Glo luminescence; max response: active compounds read low; note: nearly all actives have a fitted effect of over 50% in size
How it was run: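 Real-time viability in HEK293: signal arises when living cells convert a prosubstrate for NanoLuc in the medium, so luminescence tracks viable cell number. Compound (23 nL, DMSO) added 5 h post-seeding; kinetic reads at 0–40 h, 37 C.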

[13] = A CellTox Green Cytotoxicity Assay to monitor cytotoxicity in HEK293 cells - 24 hour (AID 1224875); note: nearly all actives have a fitted effect of over 45% in size
How it was run: as §3

[14] = A CellTox Green Cytotoxicity Assay to monitor cytotoxicity in HepG2 cells - 16 hour (AID 1224876); note: nearly all actives have a fitted effect of over 45% in size
How it was run: (§5)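 Cells and non-lytic dye reagent are dispensed together (600 HepG2 cells/well) and incubated 5 h before DMSO compound transfer. Kinetic fluorescence is then recorded in the same wells during 40 h at 37 C.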

[15] = qHTS RealTime-Glo MT Cell Viability Assay in HepG2 cells - 32 hour (AID 1224877); note: nearly all actives have a fitted effect of over 55% in size
How it was run: as §1

[16] = A CellTox Green Cytotoxicity Assay to monitor cytotoxicity in HepG2 cells - 24 hour (AID 1224878); note: nearly all actives have a fitted effect of over 45% in size
How it was run: as §5

[17] = A CellTox Green Cytotoxicity Assay to monitor cytotoxicity in HepG2 cells - 40 hour (AID 1224879); note: nearly all actives have a fitted effect of over 40% in size
How it was run: as §5

[18] = qHTS assay to identify small molecule agonists of H2AX - cell viability counter screen (AID 1224847; calls by dose curve; note: top concentration of the series differs between compounds; nearly all actives have a fitted effect of over 30% in size)
How it was run: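 Read-out: CellTiter-Glo luminescence, 30 min RT. Cells: wild-type CHO-K1, 1000/well, 10% FBS, plated overnight at 37C. Treatment: 15 concentrations, 3 hr, 37C, 0.76% DMSO.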

[19] = qHTS assay to identify small molecule antagonists of the estrogen related receptor (ERR) signaling pathway from Tox21 library (AID 1224848); note: nearly all actives have a fitted effect of over 50% in size
How it was run: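 First, 2,000 ERR cells per well were plated and held 6 h at 37 C/5% CO2. Next, compounds in DMSO were pinned in and left 18 h at 37 C. Finally, ONE-Glo was added and luminescence read after 30 min at room temperature.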

[20] = qHTS assay to identify small molecule agonists of the estrogen related receptor (ERR) signaling pathway from Tox21 library (AID 1224849; calls by dose curve; note: nearly all actives have a fitted effect of over 15% in size); conditions: ERR reporter cell line, ONE-Glo luciferase, 18 h; at 92.4 µM (top of the series) unless noted
How it was run: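 Cells carrying the ERR reporter were plated and allowed to settle for 6 h, exposed to library compounds for 18 h at 37 C, then lysed with ONE-Glo and luminescence measured.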
% is set by controls: 0 for no effect and ±100 for the full control effect.

Cc1ccc2c(c1)CCCN2
inactive: Potency [1] | Potency [2] | Potency [3] | outcome [4] | Potency [5] | Potency [6] | Potency [7] | Potency [8] | Potency [9] | Potency [10] | Potency [11] | max response [12] 1.39% | Potency [13] | Potency [14] | Potency [15] | Potency [16] | Potency [17]

CCCCOCCOC(=O)c1cccnc1
inactive: Potency [1] | Potency [2] | Potency [3] | outcome [4] | Potency [18] | Potency [6] | Potency [7] | Potency [9] | Potency [10] | Potency [11] | max response [12] 0.954% | Potency [13] | Potency [14] | Potency [15] | Potency [16] | Potency [17]

CCCCCCCCCCCCCC(=O)OCC(O)CO (stereo not drawn)
inactive: Potency [1] | Potency [2] | Potency [3] | Potency [18] | Potency [19] | activity change, positive = activation [20] 1.85% | Potency [5] | Potency [6] | Potency [7] | Potency [8] | Potency [9] | Potency [10] | Potency [11] | max response [12] -0.733% | Potency [15] | Potency [16] | Potency [17]

CC(C)(C)C(O)/C=C/c1ccc2c(c1)OCO2 (stereo not drawn)
inactive: Potency [1] | Potency [2] | Potency [3] | outcome [4] | Potency [5] | Potency [6] | Potency [7] | Potency [8] | Potency [9] | Potency [10] | Potency [11] | max response [12] 1.57% | Potency [13] | Potency [14] | Potency [15] | Potency [16] | Potency [17]

O=C(O)c1cccc(C[C@@H]2COc3ccc(OCc4nc5cc(F)ccc5s4)cc3[C@@H]2O)c1
inactive: Potency [1] | Potency [2] | Potency [3] | outcome [4] | Potency [6] | Potency [7] | Potency [8] | Potency [9] | Potency [10] | Potency [11] | max response [12] 4.74% | Potency [13] | Potency [14] | Potency [15] | Potency [16] | Potency [17]

O=C1[C@@H]2[C@H]3CC[C@H](C3)[C@@H]2C(=O)N1CCCCN1CCN(c2ncccn2)CC1
inactive: Potency [1] | Potency [2] | outcome [4] | Potency [18] | Potency [5] | Potency [6] | Potency [7] | Potency [8] | Potency [9] | Potency [10] | Potency [11] | max response [12] -0.051% | Potency [13] | Potency [15]

CNc1c2c(nn1C)CCCC2
inactive: Potency [1] | Potency [2] | Potency [3] | Potency [18] | Potency [6] | Potency [7] | Potency [9] | Potency [10] | Potency [11] | max response [12] -3.57% | Potency [13] | Potency [14] | Potency [15] | Potency [16] | Potency [17]

CC(C)(C)C1(CCc2ccc(Cl)cc2)CO1 (stereo not drawn)
inactive: Potency [1] | Potency [2] | Potency [3] | Potency [5] | Potency [6] | Potency [7] | Potency [10] | Potency [11] | max response [12] -16.7% | Potency [14] | Potency [15]
